Shown is part of a subset that was picked to be rich in hits.
Pf Dd2 growth = qHTS Primary assay for Inhibitors of Plasmodium falciparum Dd2 growth in vitro. P. falciparum Dd2 growth, SYBR Green, 72 h. Potency, µM (highest dose often 28.9 µM), for the others: at the top dose activity, negative = inhibition, usual class: inhibitors. hit rate 4.3% among 120,000; active means well fitted inhibition curve with a large enough effect;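 further: plate controls were DMSO vehicle for no effect and reference drug for full effect; nearly all actives have a fitted effect of over 65% in size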
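Infected erythrocytes (Dd2, 0.3% parasitemia, 2.5% hematocrit final) are added to compound in RPMI-1640/Albumax II medium, grown 72 h at 37C in low oxygen, then lysed with saponin/Triton-X containing SYBR Green and read by fluorescence.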
* marks the source's active call; other numbers are inactive results; ! = a repeat was not active; [ ] = dose if it differs, or a comment. Potency means the concentration at half of the fitted maximal effect.

O=C(Nc1ccccc1)c1ccc(Cn2ccn3nc4c(c3c2=O)CCCC4)cc1 was read as Pf Dd2 growth -15%.
Screening CN1C[C@@H]2CCCN3CCC[C@@H]([C@H]23)[C@H]1CCCC(=O)NCCc1nc2ccccc2n1C returned Pf Dd2 growth inactive.
Screening COc1ccc(-n2nc(C3CCN(Cc4ccc(C)cc4)CC3)[nH]c2=O)cc1 returned Pf Dd2 growth 13µM*!.
N#Cc1ccc(-c2nc(C3CC(=O)N(c4ccc(Cl)cc4)C3)no2)cc1 (stereo not given) was read as Pf Dd2 growth inactive.
Screening CCOc1cc(-c2ccc(OC(=O)c3ccccc3Cl)c(OC)c2)cc(=O)c2c(C)oc(C)c12 returned Pf Dd2 growth -12%.
Cc1nn2c(c1-c1ccccc1C(C)C)N(C(=O)Cc1ccc(O)cc1)CCC2 was read as Pf Dd2 growth inactive.
`CCC[C@@H]1CN(C(=O)CCn2cc(Cl)cn2)C[C@H]1C(=O)O` gave Pf Dd2 growth -10%.
For O=C(C1CCN(S(=O)(=O)c2cccs2)CC1)N1CCN(c2cccc(Cl)c2)CC1 the results were Pf Dd2 growth -15%.
`C=CCc1cc(-c2c(-c3ccccc3)ncn2CCCO)cc(OC)c1O` gave Pf Dd2 growth inactive.
Screening COc1cccc(C(=O)c2sc(Nc3ccc(C)cc3C)c(S(=O)(=O)c3ccccc3)c2N)c1 returned Pf Dd2 growth 10µM*.
COc1ccc(NC(=O)c2cnc3c(c2)N(C(=O)Cc2cccc(C(F)(F)F)c2)CCC3)cn1 was read as Pf Dd2 growth -25%.
`COc1ccc(OC)c(CN2CC[C@@H]3OCC(=O)N(c4ccccc4)[C@H]3CC2)c1` gave Pf Dd2 growth inactive.
Screening CN1C[C@@H](NC(=O)Nc2ccccc2)C[C@H]1c1nc(Cc2ccccc2)no1 returned Pf Dd2 growth -6%[44.1 µM].
COCCN1Cc2[nH]nc(-c3ccsc3)c2CC1=O was read as Pf Dd2 growth 1%[44.1 µM].
CN(CC1CCOCC1)C(=O)NCc1ccc(F)cc1 was read as Pf Dd2 growth 13%.
CCOc1ccccc1C1NC(=O)N(CC(=O)Nc2ccc3c(c2)CCC3)C2=C1C(=O)OC2 (stereo not given) was read as Pf Dd2 growth inactive.
Screening COC(=O)c1ccccc1NC(=O)Cn1cccc1-c1nc(-c2ccccc2)no1 returned Pf Dd2 growth 21%.
Screening Cc1ccc(C2Cn3nnc(C(=O)N4CCC(C(=O)NCc5cc(F)cc(F)c5)CC4)c3CO2)cc1 (stereo not given) returned Pf Dd2 growth -6%.
Cc1ccc(NC(=O)c2c(C)oc3ncnc(N4CCCCC4)c23)cc1Cl was read as Pf Dd2 growth -6%.
Screening CC(C)C(=O)N1CCCCCCN(C)C(=O)[C@@H]2CCC[C@@H]21 returned Pf Dd2 growth -4%.
For Cc1ccc(NC(=O)CSc2nc3n[nH]c(C)c3c(=N)n2-c2ccccc2C)cc1C the results were Pf Dd2 growth 8.9µM*.
`Cc1cccc(CN2CCCC(CO)CCNC(=O)CC2)c1` (stereo not given) gave Pf Dd2 growth -16%.
`Cc1cnc(CC2CCCN(C(=O)CCc3c[nH]c4ccccc34)C2)n1C(C)C` (stereo not given) gave Pf Dd2 growth 4.5µM*.
O=C1CO[C@H]2CCN(Cc3cccc(OC(F)(F)F)c3)CC[C@@H]2N1Cc1ccccc1 was read as Pf Dd2 growth inactive.
COCCNC(=O)c1nc2c(o1)CCN(Cc1ccc(OC)cc1)CC2 was read as Pf Dd2 growth -16%[44.1 µM].
Screening COCCN1CCNc2cc(Nc3cccc(OC)c3)ncc2C1 returned Pf Dd2 growth inactive.
COc1ccccc1C(=O)N1CCCC2(CC(c3cccnc3)=NO2)C1 (stereo not given) was read as Pf Dd2 growth 20%.
Screening COC(=O)c1ccccc1NC(=O)c1cc(CN2CCCC2)on1 returned Pf Dd2 growth inactive[5.79 µM].
Screening c1cncc(-c2nnc([C@H]3CCN(Cc4c[nH]c5ccccc45)C3)o2)c1 returned Pf Dd2 growth inactive.
For O=C(Cn1nc2n(c1=O)CCCC2)Nc1ccc(C(F)(F)F)cc1 the results were Pf Dd2 growth 11%.
`O=[S+]([O-])(c1cccnc1)c1nnn2c1nc(NCc1ccncc1)c1ccccc12` gave Pf Dd2 growth -9%.
`COCC(=O)N[C@H]1CCN(C(=O)COC)[C@H](C(=O)N[C@H](Cc2c[nH]c3ccccc23)C(N)=O)C1` gave Pf Dd2 growth -1%.
Screening CCN(CC)CCCNC(=O)c1nn(C)c2c1CSc1ccccc1-2 returned Pf Dd2 growth 5.6µM*.
Cc1ccc(-c2cc3c(=O)n(CCNC(=O)c4cccc(Cl)c4)ccn3n2)cc1C was read as Pf Dd2 growth -3%.
`COCCCNc1ncccc1-c1cc(-c2ccccc2)nc2c(C)noc12` gave Pf Dd2 growth inactive.
Screening COc1ccc(F)c(CN2CCCC3(CCN(c4cc(C)nc(N)n4)C3)C2)c1 (stereo not given) returned Pf Dd2 growth 4µM*.
O=C(c1ccncc1)N1C[C@@H]2OCC(=O)N(Cc3cccnc3)[C@@H]2C1 was read as Pf Dd2 growth -5%[44.1 µM].
CCOc1ccc(C(=O)N[C@@H]2CN(C)C[C@H]2CN(C)C)cc1 was read as Pf Dd2 growth inactive.
`CCn1ncc(CN(C)C(=O)c2c(C)oc3c2CN(Cc2ccc(OC)cc2)CC3)c1C` gave Pf Dd2 growth 11µM*.
For Cc1noc(C)c1-c1cc(-c2ccc3c(c2)C(=O)NC3)cn2cncc12 the results were Pf Dd2 growth inactive.
For COc1ccc(NC(=O)c2ccc3c(c2)OCCN(CCC(C)C)C3)c(F)c1 the results were Pf Dd2 growth inactive.
For Cc1c(F)cccc1NC(=O)N1C[C@@H](F)C[C@H]1C(=O)N1CCOCC1 the results were Pf Dd2 growth 33%.
For CC(=O)c1cc(CN2C[C@@H]3CN(C(C)=O)C[C@]3(C(=O)O)C2)n(C)c1 the results were Pf Dd2 growth -2%.
CC(C)CNC(=O)C1COC2(CCN(C(=O)c3ccc(F)cc3F)CC2)N1C(=O)c1ccccc1 (stereo not given) was read as Pf Dd2 growth -24%.
COCC(=O)NC[C@H]1OC[C@@H](NCc2ccccc2F)[C@@H]1O was read as Pf Dd2 growth 1%[44.1 µM].
`O=C(NCC1CCN(Cc2ccc(F)cc2)CC1)c1cc2ccc3cccnc3c2[nH]1` gave Pf Dd2 growth 7.1µM*.
Screening COc1ccccc1NC(=O)N(Cc1ccc2c(c1)OCO2)C1CCN(Cc2ccccc2)CC1 returned Pf Dd2 growth 11µM*.
For Cc1ccsc1C(=O)N[C@@H]1CN(c2ncccn2)C[C@H]1CN(C)C the results were Pf Dd2 growth 5%.
Cc1ccc(C(=O)NCCn2cccc2-c2nc(-c3ccc4c(c3)OCO4)no2)cc1C was read as Pf Dd2 growth -30%.
Screening CC(C)c1ccc(CC(=O)N2CCCc3ncc(C(=O)NCCc4ccccc4)cc32)cc1 returned Pf Dd2 growth inactive.
For COc1ccc(Cl)cc1S(=O)(=O)N1CCC(n2cnnc2C)CC1 the results were Pf Dd2 growth -26%.
`CCc1ccc(C2=C(C)C(N3CCC(C(=O)Nc4cccc(OC)c4)CC3)=NS2(=O)=O)cc1` gave Pf Dd2 growth inactive.
`Cc1nc(-c2c3n(c(=O)n(CC(=O)Nc4ccc(C)c(Cl)c4)c2=O)CCCC3)no1` gave Pf Dd2 growth inactive.

Screens from PubChem.
